Laboratory results published in PubChem BioAssay (NCI).
“And” between values parts separate entries of the source, which are not always exact repeats. Equal values may be shown once. The panel holds about 83,000 compounds, 20% with a hit somewhere; the sample as a whole holds those more often.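 Compound tested at a single concentration for 48 hours in 96-well plates; a percent growth value below 10 was scored as active.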 The source made the active and inactive calls.

Columns and labels:
Experiment in all cases: NCI-60 one-dose screen, 48 h (100 = growth as untreated, 0 = no growth, -100 = all killed)
HCT-15 colon = conditions: 10 µM unless noted
HT29 colon = tested on: HT29 colon
SNB-75 CNS = tested on: SNB-75 CNS
SNB-19 CNS = tested on: SNB-19 CNS
U251 CNS = conditions: 10 µM unless noted
PC-3 prostate = tested on: PC-3 prostate
UACC-62 melanoma = tested on: UACC-62 melanoma
LOX IMVI melanoma = tested on: LOX IMVI melanoma
SK-MEL-28 melanoma = tested on: SK-MEL-28 melanoma
SK-MEL-2 melanoma = tested on: SK-MEL-2 melanoma
EKVX NSCLC = tested on: EKVX NSCLC
SN12C renal = tested on: SN12C renal
UO-31 renal = tested on: UO-31 renal
TK-10 renal = tested on: TK-10 renal
ACHN renal = conditions: 10 µM unless noted
CAKI-1 renal = conditions: 10 µM unless noted
A498 renal = tested on: A498 renal
CCRF-CEM leukemia = tested on: CCRF-CEM leukemia
MOLT-4 leukemia = tested on: MOLT-4 leukemia
SK-MEL-5 melanoma = tested on: SK-MEL-5 melanoma

Measured: growth

CCCCCC(CCCCC)C(=O)O
inactive: HCT-15 colon 98.2% | HT29 colon; 10 µM unless noted 105% | SNB-75 CNS; 10 µM unless noted 89.9% | SNB-19 CNS; 10 µM unless noted 103% | U251 CNS 85.5% | PC-3 prostate; 10 µM unless noted 87.6% | UACC-62 melanoma; 10 µM unless noted 94.4% | LOX IMVI melanoma; 10 µM unless noted 110% | SK-MEL-28 melanoma; 10 µM unless noted 111% | SK-MEL-2 melanoma; 10 µM unless noted 99.2% | EKVX NSCLC; 10 µM unless noted 116% | SN12C renal; 10 µM unless noted 98.8% | UO-31 renal; 10 µM unless noted 87.6% | TK-10 renal; 10 µM unless noted 101% | ACHN renal 109% | CAKI-1 renal 119% | A498 renal; 10 µM unless noted 103% | CCRF-CEM leukemia; 10 µM unless noted 83.8%

O=C(/C=C\c1cc(Br)ccc1O)/C=C/c1cc(Br)ccc1O
active: HCT-15 colon 0% | HT29 colon; 10 µM unless noted -54.2% | SNB-75 CNS; 10 µM unless noted -8.46% | SNB-19 CNS; 10 µM unless noted -52.7% | U251 CNS -82.6% | PC-3 prostate; 10 µM unless noted -16% | LOX IMVI melanoma; 10 µM unless noted -95.6% | SK-MEL-28 melanoma; 10 µM unless noted -66.9% | SK-MEL-2 melanoma; 10 µM unless noted -63.1% | EKVX NSCLC; 10 µM unless noted 8.88% | SN12C renal; 10 µM unless noted -55.4% | UO-31 renal; 10 µM unless noted -72.9% | TK-10 renal; 10 µM unless noted -20% | ACHN renal -59.8% | A498 renal; 10 µM unless noted -70.1% | MOLT-4 leukemia; 10 µM unless noted 0.164%

CCCCCCCCCCCCCCCCOP(=O)([O-])OCC[N+](C)(C)C
active: HCT-15 colon 1.44% | HT29 colon; 10 µM unless noted -14% | SNB-19 CNS; 10 µM unless noted -13.3% | U251 CNS 8.3% | PC-3 prostate; 10 µM unless noted -22.1% | TK-10 renal; 10 µM unless noted -70.3% | A498 renal; 10 µM unless noted 3.51% | CCRF-CEM leukemia; 10 µM unless noted 1.24% | MOLT-4 leukemia; 10 µM unless noted -19.9%
inactive: SNB-75 CNS; 10 µM unless noted 44.2% | UACC-62 melanoma; 10 µM unless noted 37.6% | LOX IMVI melanoma; 10 µM unless noted 27.8% | SK-MEL-28 melanoma; 10 µM unless noted 98.3% | SK-MEL-2 melanoma; 10 µM unless noted 56.8% | EKVX NSCLC; 10 µM unless noted 46.9% | SN12C renal; 10 µM unless noted 34.2% | ACHN renal 36.4% | CAKI-1 renal 16.5%

COc1ccccc1OC(=O)Oc1ccccc1OC
inactive: HCT-15 colon 110% and 95.2% | HT29 colon; 10 µM unless noted 102% and 95.7% | SNB-75 CNS; 10 µM unless noted 97.8% and 90.8% | SNB-19 CNS; 10 µM unless noted 104% | U251 CNS 111% and 106% | PC-3 prostate; 10 µM unless noted 102% and 81.8% | LOX IMVI melanoma; 10 µM unless noted 107% and 95% | SK-MEL-28 melanoma; 10 µM unless noted 110% and 106% | SK-MEL-2 melanoma; 10 µM unless noted 115% and 91.6% | EKVX NSCLC; 10 µM unless noted 118% and 97% | SN12C renal; 10 µM unless noted 105% and 95.8% | UO-31 renal; 10 µM unless noted 78.2% and 93.9% | TK-10 renal; 10 µM unless noted 104% and 98% | ACHN renal 108% and 104% | CAKI-1 renal 97.9% | A498 renal; 10 µM unless noted 108% and 103% | CCRF-CEM leukemia; 10 µM unless noted 101% and 83.6%

O=C(O)c1c(Cl)c(Cl)c(Cl)c(Cl)c1-c1c2cc(I)c(=O)c(I)c-2oc2c(I)c(O)c(I)cc12
inactive: HT29 colon; 10 µM 105% and 104% and 95.2% | HT29 colon; 100 µM 39.2% | SNB-75 CNS; 10 µM 108% and 91.1% and 49.5% | SNB-75 CNS; 100 µM 26% | SNB-19 CNS; 10 µM 100% and 98.4% and 97.9% | U251 CNS 98.5% and 95.3% and 97.7% | PC-3 prostate; 10 µM 116% and 82.8% and 34% | SK-MEL-5 melanoma; 10 µM 107% and 110% and 96.1% | SK-MEL-5 melanoma; 100 µM 22.1% | UACC-62 melanoma; 10 µM 98.8% and 107% and 96.1% | LOX IMVI melanoma; 10 µM 98.6% and 92% and 87.7% | SK-MEL-28 melanoma; 10 µM 105% and 327% and 108% | SK-MEL-2 melanoma; 10 µM 110% and 108% and 73.8% | EKVX NSCLC; 10 µM 98.6% and 98.8% and 91.3% | SN12C renal; 10 µM 99.1% and 95.2% and 98.3% | UO-31 renal; 10 µM 102% and 72.9% and 84% | UO-31 renal; 100 µM 49.8% | TK-10 renal; 10 µM 108% and 116% and 84.5% | TK-10 renal; 100 µM 36.6% | A498 renal; 10 µM 300% and 106% | A498 renal; 100 µM 37.1% | CCRF-CEM leukemia; 10 µM 104% and 101% and 51.4% | MOLT-4 leukemia; 10 µM 110% and 106% and 91.4%
active: SNB-19 CNS; 100 µM -47.9% | PC-3 prostate; 100 µM -7.17% | UACC-62 melanoma; 100 µM -41.3% | LOX IMVI melanoma; 100 µM -76.1% | SK-MEL-28 melanoma; 100 µM -55.7% | SK-MEL-2 melanoma; 100 µM -40.2% | EKVX NSCLC; 100 µM -19.9% | SN12C renal; 100 µM 2.38% | CCRF-CEM leukemia; 100 µM -30.2% | MOLT-4 leukemia; 100 µM -50.2%

O=C1c2ccccc2C(=O)c2sc(Nc3cccc(Cl)c3)nc21
active: HCT-15 colon -67.3% | SNB-75 CNS; 10 µM unless noted -85.2% | U251 CNS -47.3% | PC-3 prostate; 10 µM unless noted 3.03% | UACC-62 melanoma; 10 µM unless noted -55.6% | LOX IMVI melanoma; 10 µM unless noted -69.1% | SK-MEL-28 melanoma; 10 µM unless noted -78.1% | SK-MEL-2 melanoma; 10 µM unless noted -16% | EKVX NSCLC; 10 µM unless noted 7.78% | SN12C renal; 10 µM unless noted -71.3% | UO-31 renal; 10 µM unless noted -5.49% | CCRF-CEM leukemia; 10 µM unless noted 8.52%
inactive: HT29 colon; 10 µM unless noted 76.1% | SNB-19 CNS; 10 µM unless noted 42.8% | TK-10 renal; 10 µM unless noted 147% | CAKI-1 renal 70.4% | A498 renal; 10 µM unless noted 79.3%
